Among the data in PubChem BioAssay (NCATS) are Potency, outcome and activity change, negative = cytotoxicity values, retold here.

Records with an inconclusive call do not appear. A number with no mark means an inactive call. Active and inactive are the calls of the source. Calls follow the shape of the dose curve; as a rule, active = well fitted curve in the direction sought with a large enough effect; inconclusive = small, poorly fitted or top-dose-only effect, or another doubt; inactive = no such curve, though single readings can be large; an effect the other way counts as inactive or inconclusive.

In one test the test system is C33A. As to the kind of experiment: Primary qHTS to identify gynecologic anti-cancer compounds using libraries of approved drugs and bioactive compounds (AID 1345084). Also: nearly all actives have a fitted effect of over 55% in size. Also: potency is read from the fitted curve at half-maximal effect. As to activity change, negative = cytotoxicity: % is scaled to controls: 0 for no effect and ±100 for the full control effect. Particulars: Gynecologic cancer cell panel viability, ATPlite luminescence, 48 h; series mostly up to 57.5 µM. In a few lines:
(§1)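 Cells, 1,000 per well, were allowed to settle for 16 h at 37 C before compound addition. Five concentrations were tested for 48 h, and viability was read by ATPlite luminescence after 15 min at room temperature.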
A general note: Quantitative high-throughput screening tests each substance at several concentrations.

A further test concerns CAOV3. The description is as above. Particulars: Gynecologic cancer cell panel viability, ATPlite luminescence, 48 h; series mostly up to 57.5 µM. Put shortly:
as §1
For orientation: Cellular ATP, detected with luciferase, serves as a proxy for viable cell number.

The subject of the next test is CASKI. The test is described as above. The following applies: Gynecologic cancer cell panel viability, ATPlite luminescence, 48 h; series mostly up to 57.5 µM. Put shortly: as §1
For the next test, the system named is Es-2. The description is as above. The following applies: Gynecologic cancer cell panel viability, ATPlite luminescence, 48 h; series mostly up to 57.5 µM. Put shortly: as §1
The test system of a further test is HeLa. Described as above. The following applies: Gynecologic cancer cell panel viability, ATPlite luminescence, 48 h; series mostly up to 57.5 µM. In a few lines: as §1
A further test has as its system Hek293T. The test is described as above. Particulars: Gynecologic cancer cell panel viability, ATPlite luminescence, 48 h, control line for the selectivity index; series mostly up to 57.5 µM. Put shortly: as §1
Another test has as its system JEG-3. The description is as above. The following applies: Gynecologic cancer cell panel viability, ATPlite luminescence, 48 h; series mostly up to 57.5 µM. Put shortly: as §1
A further test relates to OV90. Described as above. Particulars: Gynecologic cancer cell panel viability, ATPlite luminescence, 48 h; series mostly up to 57.5 µM. Put shortly:
as §1

In the next test the test system is PA-1. The description is as above. The following applies: Gynecologic cancer cell panel viability, ATPlite luminescence, 48 h; series mostly up to 57.5 µM. Put shortly:
as §1

The next test has as its system SKOV3. The test is described as above. The following applies: Gynecologic cancer cell panel viability, ATPlite luminescence, 48 h; series mostly up to 57.5 µM. Put shortly: as §1
A further test has as its system Tov-21-G. The test is described as above. Particulars: Gynecologic cancer cell panel viability, ATPlite luminescence, 48 h; series mostly up to 57.5 µM. Put shortly:
as §1

A further test deals with NIH3T3. As to the kind of experiment: qHTS assay to identify novel small-molecules to repurpose for Merkel cell carcinoma treatment (AID 1296009). Also: nearly all actives have a fitted effect of over 60% in size. Particulars: MCC and control cell lines, CellTiter-Glo viability, 72 h; series mostly up to 44.8 µM. In a few lines:
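Luminescence from CellTiter-Glo, read 10 min after addition at room temperature, reported viability following a 72 hr, 37 degree celsius treatment with NPC or MIPE compounds in titration; values normalized to plate controls.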

A further test relates to Tov112D. Kind of test: Primary qHTS to identify gynecologic anti-cancer compounds using libraries of approved drugs and bioactive compounds (AID 1345084). Also: nearly all actives have a fitted effect of over 55% in size. Also: potency is read from the fitted curve at half-maximal effect. As to activity change, negative = cytotoxicity: % is scaled to controls: 0 for no effect and ±100 for the full control effect. Particulars: Gynecologic cancer cell panel viability, ATPlite luminescence, 48 h; series mostly up to 57.5 µM. Put shortly: as §1

For `CC(OC1OCCN(Cc2n[nH]c(=O)[nH]2)C1c1ccc(F)cc1)c1cc(C(F)(F)F)cc(C(F)(F)F)c1` (stereo not drawn), the Potency result in the test with C33A, in the test with CAOV3, with CASKI, with Es-2, in the test on HeLa and with Hek293T was “inactive” throughout. In addition, the Potency result in the test with JEG-3, in the test on OV90, in the test on PA-1, in the test with SKOV3 and in the test on Tov-21-G was “inactive” throughout.

Regarding `C=CC(C)(C)c1[nH]c2ccccc2c1C[C@@H]1NC(=O)[C@H](C)NC1=O`, the Potency entry in the test on NIH3T3, in the test on C33A, in the test on CASKI, in the test with Es-2, in the test on HeLa and in the test on Hek293T was “inactive” throughout. The Potency entry in the test with JEG-3, in the test on OV90, in the test on PA-1, with SKOV3, in the test on Tov-21-G and with Tov112D was “inactive” in each case.

On to `C[C@@H]1C[C@H](C)CN(CCC(=O)Nc2ccc(Br)cc2)C1`, for which the Potency result in the test on C33A, in the test on CAOV3, with CASKI, in the test with Es-2, with HeLa and in the test with Hek293T was “inactive” throughout. Besides, the Potency result in the test with JEG-3, in the test with OV90, in the test with PA-1, in the test with SKOV3 and in the test on Tov-21-G was “inactive” each time.

Turning to `Cc1ccc(C(C)C)c(O[C@@H]2O[C@H](CO)[C@@H](O)[C@H](O)[C@H]2O)c1`, the Potency result in the test with C33A, in the test with CAOV3, in the test on CASKI, with Es-2, with HeLa and with Hek293T was “inactive” each time. Moreover, the Potency entry in the test on JEG-3, with OV90, in the test on PA-1, in the test on SKOV3 and in the test on Tov-21-G was “inactive” in each case.

In the case of `CC(=O)OC(C)(C)/C=C/C(=O)[C@](C)(O)[C@H]1C(O)C[C@@]2(C)[C@@H]3CC=C4[C@@H](C=C(O[C@@H]5O[C@H](CO)[C@@H](O)[C@H](O)[C@H]5O)C(=O)C4(C)C)[C@]3(C)C(=O)C[C@]12C` (stereo partly drawn), the Potency result with NIH3T3, with C33A, in the test with CASKI, with Es-2, in the test on HeLa and with Hek293T was “inactive” each time. The Potency result with JEG-3, in the test on OV90, in the test on PA-1, in the test with Tov-21-G and in the test with Tov112D was “inactive” in each case.

Take `CCCN(CCc1ccsc1)C1CCc2c(O)cccc2C1` (stereo not drawn): the Potency entry with NIH3T3, in the test on C33A, in the test with CASKI, with Es-2, with HeLa and with Hek293T was “inactive” in each case. The Potency result in the test with JEG-3, with OV90, with PA-1, in the test on SKOV3, with Tov-21-G and in the test on Tov112D was “inactive” in each case.

With `COC(=O)c1cc2c(C(F)(F)F)cc(-c3ccccc3)cc2n1O`, the Potency entry in the test on NIH3T3, with C33A, in the test with CASKI, with Es-2, in the test with HeLa and in the test with Hek293T was “inactive” each time. In addition, the Potency entry in the test with JEG-3, in the test with OV90, with PA-1, in the test on SKOV3, in the test with Tov-21-G and in the test with Tov112D was “inactive” each time.

As for `Cc1ccc(NC(=O)c2ccc(CN3CCNCC3)cc2)cc1Nc1nccc(-c2cccnc2)n1`, in the test on NIH3T3, the Potency entry is “inactive”. The Potency in the test on CASKI was 17.8 µM (active); in the test with Es-2 it was 15.8 µM (active); with Hek293T, 11.2 µM (active); in the test with JEG-3 it was 17.8 µM (active); in the test with OV90, 14.1 µM (active); with PA-1, 12.6 µM (active). Besides, the Potency with Tov-21-G and with Tov112D was 28.2 µM (active) in each case.

In the case of `C/C=C(/C)C(=O)O[C@H]1C=C(CO)C(=O)[C@H](OC(=O)/C(C)=C/CO)[C@H]1C(C)C`, the Potency is 10 µM (active) in the test with C33A and 11.2 µM (active) in the test on CAOV3.

In the case of `Cc1cc(C(=O)Nc2cc(Oc3ccc4nc(NC(=O)C5CC5)cn4n3)ccc2C)n(C)n1`, the Potency result in the test with C33A, with CAOV3, with CASKI, with Es-2, in the test on HeLa and in the test on Hek293T was “inactive” throughout. The Potency entry in the test on JEG-3, in the test on OV90 and with PA-1 was “inactive” each time. Besides, the Potency in the test on SKOV3 is 10 µM (active).

For the compound `COc1ccccc1N1CCN(c2ncnc3n[nH]c(Br)c23)CC1`, the Potency result in the test with NIH3T3, in the test with C33A, with CAOV3, in the test on CASKI, in the test on Es-2 and in the test on Hek293T was “inactive” in each case. Further, the Potency entry with JEG-3, in the test on OV90, in the test on PA-1, with SKOV3, in the test with Tov-21-G and in the test with Tov112D was “inactive” in each case.

Consider `O=C(Nc1ncc([N+](=O)[O-])s1)c1ccccc1O`, for which the Potency result in the test with NIH3T3, in the test on C33A, with CAOV3, in the test with CASKI, in the test with HeLa and in the test with Hek293T was “inactive” throughout. Moreover, the Potency result in the test on JEG-3, in the test with OV90, in the test on PA-1, in the test on SKOV3, in the test on Tov-21-G and in the test with Tov112D was “inactive” throughout.

On to `CCN(Cc1ccccc1)C(=O)Cn1c(=O)n(C)c2cnc(-c3ccccc3)nc21`, for which the Potency result in the test on NIH3T3, in the test with C33A, in the test on CASKI, in the test on Es-2, with HeLa and in the test on Hek293T was “inactive” in each case. The Potency entry in the test with JEG-3, with OV90, with PA-1, in the test on Tov-21-G and with Tov112D was “inactive” throughout.

Consider `COc1cc2nc(N3CCN(C(=O)COc4c(OC)cccc4C(C)C)CC3)nc(N)c2cc1OC`, for which the Potency entry with NIH3T3, in the test on C33A, in the test with CASKI, with Es-2, in the test on HeLa and in the test on Hek293T was “inactive” in each case. Besides, the Potency entry in the test with JEG-3, in the test with OV90, in the test on PA-1, in the test on SKOV3, in the test with Tov-21-G and with Tov112D was “inactive” in each case.

As for `COC1CC(O[C@H]2CC[C@]3(C)C4CC[C@]5(C)C(C6=CC(=O)OC6)=CCC56OC46CC[C@@H]3C2)OC(C)C1O[C@@H]1O[C@H](CO[C@@H]2O[C@H](CO)[C@@H](O)[C@H](O)[C@H]2O)[C@@H](O)[C@H](O)[C@H]1O` (stereo partly drawn), in the test with NIH3T3, the outcome is “inactive [at 9.27 µM]”. Further, the Potency in the test on C33A is 2.82 µM (active); with Es-2, 3.16 µM (active); in the test with HeLa it was 3.55 µM (active); in the test with Hek293T, 2.82 µM (active); in the test on PA-1, 3.98 µM (active); with SKOV3, 3.16 µM (active). In addition, the results for the Potency in the test with Tov-21-G and with Tov112D were 2.24 µM (active) and 2 µM (active), respectively. For the same compound, in the test on CASKI, the activity change, negative = cytotoxicity was -27.8% [at 11.6 µM].
